Test results reported in PubChem BioAssay (NCI).
About 79,000 compounds went through this panel and 15% of them were active in at least one assay; those are over-represented in the sample as a whole. The source made the active and inactive calls. Rule as the data show it: active = growth inhibition above about 70%; inactive = the rest.

What was measured:
[1] = NCI Yeast Anticancer Drug Screen. Data for the sgs1 mgt1 strain (AID 161);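 also: 0% = growth of cultures given vehicle only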; conditions: S. cerevisiae sgs1 mgt1 strain, stronger effect = higher value
Outline: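 Compounds are added to genetically altered yeast, and growth is compared with cultures given vehicle alone to give percent inhibition.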

[2] = NCI Yeast Anticancer Drug Screen. Data for the CLN2oe strain (AID 163);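 also: 0% = growth of vehicle-only control cultures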; conditions: S. cerevisiae CLN2oe strain, stronger effect = higher value
Outline: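 Compounds are applied to yeast harbouring a defined cell-cycle control change; reduced growth compared with vehicle-treated controls gives the value.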

[3] = NCI Yeast Anticancer Drug Screen. Data for the cln2 rad14 strain (AID 165);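 also: 0% = growth equal to vehicle treated cultures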; conditions: S. cerevisiae cln2 rad14 strain, stronger effect = higher value
Outline: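 Readout is yeast growth inhibition versus vehicle-treated controls, using a strain with cln2 and rad14 alterations exposed to compound.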

[4] = NCI Yeast Anticancer Drug Screen. Data for the bub3 strain (AID 167); conditions: S. cerevisiae bub3 mutant strain, stronger effect = higher value
Outline: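 Part of a panel of yeast mutants defective in DNA damage repair or cell cycle regulation. Each strain is grown with compound, and inhibition is calculated relative to solvent-treated cultures.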

[5] = NCI Yeast Anticancer Drug Screen. Data for the wt2 strain (AID 169);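 also: 0% = growth of vehicle-treated yeast cultures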; conditions: S. cerevisiae wt2 strain growth inhibition, stronger effect = higher value
Outline: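 Against vehicle-treated controls, the growth of yeast exposed to each compound was compared, and the inhibition was recorded.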

[6] = NCI Yeast Anticancer Drug Screen. Data for the mlh1 strain (AID 171);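 also: 0% = growth of vehicle-treated control cultures of the same strain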; conditions: S. cerevisiae mlh1 strain growth inhibition, stronger effect = higher value
Outline: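 Measured: yeast growth. Reference: vehicle-treated controls. Organism: strain with a defined alteration affecting DNA damage repair or cell cycle control, treated with compound.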

[7] = NCI Yeast Anticancer Drug Screen. Data for the sgs1 strain (AID 173);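 also: 0% = growth of vehicle-only control cultures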; conditions: S. cerevisiae sgs1 mutant, stronger effect = higher value
Outline: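 Each compound was added to cultures of the altered yeast strain. Growth was recorded, and inhibition was derived by comparison with vehicle controls.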

[8] = NCI Yeast Anticancer Drug Screen. Data for the mlh1 rad18 strain (AID 175); conditions: S. cerevisiae mlh1 rad18 strain growth inhibition, stronger effect = higher value
Outline: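 Genetically defined yeast (DNA repair-deficient) exposed to compounds; growth inhibition determined relative to vehicle.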

[9] = NCI Yeast Anticancer Drug Screen. Data for the rad18 strain (AID 177); conditions: S. cerevisiae rad18 mutant growth inhibition, stronger effect = higher value
Outline: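 Vehicle-treated cultures served as the baseline for scoring compound-induced growth inhibition in DNA-repair-mutant yeast.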

[10] = at 5.0 µM (retest, dose inferred, filed as 0.5)
[11] = at 50.0 µM (retest, dose inferred, filed as 5.0)

Measured: growth inhibition

CN(C)c1nc(=Nc2cccc(Cl)c2)ss1
inactive: [2]; at 1.2 µM -5% | [2]; at 3.7 µM 11% | [3]; [10] 17% | [4]; at 1.2 µM 1% | [4]; at 3.7 µM 28% | [4]; [10] 69% | [5]; at 1.2 µM 9% | [5]; at 3.7 µM 32% | [6]; at 1.2 µM 11% | [6]; at 3.7 µM 50% | [7]; at 1.2 µM 15% | [7]; at 3.7 µM 52% | [9]; at 1.2 µM 12% | [9]; at 3.7 µM 48%
active: [1]; [10] 90% | [1]; [11] 99% | [1]; at 50.0 µM 99.7% | [2]; at 11.0 µM 71% | [2]; at 33.0 µM 99% | [2]; at 100.0 µM 99% | [3]; [11] 99% | [3]; at 50.0 µM 99.4% | [4]; at 11.0 µM 98% | [4]; at 33.0 µM 99% | [4]; [11] 98% | [4]; at 50.0 µM 98.3% | [4]; at 100.0 µM 99% | [5]; at 11.0 µM 90% | [5]; at 33.0 µM 99% | [5]; at 100.0 µM 99% | [6]; at 11.0 µM 96% | [6]; at 33.0 µM 99% | [6]; at 100.0 µM 99% | [7]; at 11.0 µM 95% | [7]; at 33.0 µM 99% | [7]; at 100.0 µM 99% | [8]; [10] 89% | [8]; [11] 99% | [8]; at 50.0 µM 99.5% | [9]; at 11.0 µM 97% | [9]; at 33.0 µM 99% | [9]; at 100.0 µM 99%
